Laboratory results: the supplement of paper PMC11732987, “Enantioselective OTUD7B fragment discovery through chemoproteomics screening and high-throughput optimisation” (Communications Chemistry, 2025)

Assays:
Assay in all cases: log2 ratio of Biotin-Ahx-Ub-VS probe labelling (fragment/DMSO); higher = less target engagement (more negative = stronger competition), active = hit call of the paper (q ≤ 0.05, log2 ratio ≤ -1)
Details in all cases: compound concentration: 200 uM; treatment time: 3 h
[1] = target: T1, USP42 (UniProt Q9H9J4)
T1 sequence (whole entry): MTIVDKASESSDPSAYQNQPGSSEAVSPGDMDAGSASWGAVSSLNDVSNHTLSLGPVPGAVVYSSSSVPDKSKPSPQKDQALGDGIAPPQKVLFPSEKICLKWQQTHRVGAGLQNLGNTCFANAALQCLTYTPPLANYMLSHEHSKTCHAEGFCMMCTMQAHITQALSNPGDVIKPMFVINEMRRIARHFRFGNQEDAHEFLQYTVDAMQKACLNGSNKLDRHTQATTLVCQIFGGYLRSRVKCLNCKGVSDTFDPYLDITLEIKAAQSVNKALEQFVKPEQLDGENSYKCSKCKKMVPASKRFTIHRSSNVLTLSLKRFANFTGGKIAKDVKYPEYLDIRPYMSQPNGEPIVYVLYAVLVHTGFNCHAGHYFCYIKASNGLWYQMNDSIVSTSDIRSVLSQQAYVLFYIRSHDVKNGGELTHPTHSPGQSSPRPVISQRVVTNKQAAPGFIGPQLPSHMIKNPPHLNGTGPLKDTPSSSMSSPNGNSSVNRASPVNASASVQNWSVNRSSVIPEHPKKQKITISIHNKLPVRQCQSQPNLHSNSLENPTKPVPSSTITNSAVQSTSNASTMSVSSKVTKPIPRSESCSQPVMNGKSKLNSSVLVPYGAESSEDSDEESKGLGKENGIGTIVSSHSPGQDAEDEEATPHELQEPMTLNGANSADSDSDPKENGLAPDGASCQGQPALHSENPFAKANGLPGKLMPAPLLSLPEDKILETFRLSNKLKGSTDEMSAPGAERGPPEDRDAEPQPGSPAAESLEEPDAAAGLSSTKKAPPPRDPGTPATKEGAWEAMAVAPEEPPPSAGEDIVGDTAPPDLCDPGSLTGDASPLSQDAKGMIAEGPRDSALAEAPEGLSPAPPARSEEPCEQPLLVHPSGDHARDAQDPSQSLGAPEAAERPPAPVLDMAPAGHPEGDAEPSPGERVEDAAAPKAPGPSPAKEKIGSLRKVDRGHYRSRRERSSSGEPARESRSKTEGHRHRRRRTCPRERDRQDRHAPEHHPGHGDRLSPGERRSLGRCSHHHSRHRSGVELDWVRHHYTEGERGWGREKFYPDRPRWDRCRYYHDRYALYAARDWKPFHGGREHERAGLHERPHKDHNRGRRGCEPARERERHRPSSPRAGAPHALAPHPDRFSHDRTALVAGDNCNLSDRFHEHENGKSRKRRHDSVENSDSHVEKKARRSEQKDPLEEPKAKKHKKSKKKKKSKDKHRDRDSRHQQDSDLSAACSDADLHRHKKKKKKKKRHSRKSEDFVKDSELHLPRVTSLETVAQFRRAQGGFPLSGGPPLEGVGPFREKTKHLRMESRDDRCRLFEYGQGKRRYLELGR
Summary of the method: (§1)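 Triplicate samples of HEK293T lysate, 495 µg each, received fragment at 200 µM or vehicle for 3 h, followed by Biotin-Ahx-Ub-VS (0.5 µM final) for 1 h. After NeutrAvidin enrichment of labelled DUBs and LysC/trypsin digestion, peptides were run by diaPASEF LC-MS/MS. The values are average log2 fragment/vehicle ratios from global-median-normalised Spectronaut label-free quantities, tested by unpaired t-test on proteins having ≥2 unique peptides.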

[2] = target: USP46 (UniProt P62068)
Summary of the method: as §1

[3] = target: T2, USP47 (UniProt Q96K76)
T2 sequence (whole entry): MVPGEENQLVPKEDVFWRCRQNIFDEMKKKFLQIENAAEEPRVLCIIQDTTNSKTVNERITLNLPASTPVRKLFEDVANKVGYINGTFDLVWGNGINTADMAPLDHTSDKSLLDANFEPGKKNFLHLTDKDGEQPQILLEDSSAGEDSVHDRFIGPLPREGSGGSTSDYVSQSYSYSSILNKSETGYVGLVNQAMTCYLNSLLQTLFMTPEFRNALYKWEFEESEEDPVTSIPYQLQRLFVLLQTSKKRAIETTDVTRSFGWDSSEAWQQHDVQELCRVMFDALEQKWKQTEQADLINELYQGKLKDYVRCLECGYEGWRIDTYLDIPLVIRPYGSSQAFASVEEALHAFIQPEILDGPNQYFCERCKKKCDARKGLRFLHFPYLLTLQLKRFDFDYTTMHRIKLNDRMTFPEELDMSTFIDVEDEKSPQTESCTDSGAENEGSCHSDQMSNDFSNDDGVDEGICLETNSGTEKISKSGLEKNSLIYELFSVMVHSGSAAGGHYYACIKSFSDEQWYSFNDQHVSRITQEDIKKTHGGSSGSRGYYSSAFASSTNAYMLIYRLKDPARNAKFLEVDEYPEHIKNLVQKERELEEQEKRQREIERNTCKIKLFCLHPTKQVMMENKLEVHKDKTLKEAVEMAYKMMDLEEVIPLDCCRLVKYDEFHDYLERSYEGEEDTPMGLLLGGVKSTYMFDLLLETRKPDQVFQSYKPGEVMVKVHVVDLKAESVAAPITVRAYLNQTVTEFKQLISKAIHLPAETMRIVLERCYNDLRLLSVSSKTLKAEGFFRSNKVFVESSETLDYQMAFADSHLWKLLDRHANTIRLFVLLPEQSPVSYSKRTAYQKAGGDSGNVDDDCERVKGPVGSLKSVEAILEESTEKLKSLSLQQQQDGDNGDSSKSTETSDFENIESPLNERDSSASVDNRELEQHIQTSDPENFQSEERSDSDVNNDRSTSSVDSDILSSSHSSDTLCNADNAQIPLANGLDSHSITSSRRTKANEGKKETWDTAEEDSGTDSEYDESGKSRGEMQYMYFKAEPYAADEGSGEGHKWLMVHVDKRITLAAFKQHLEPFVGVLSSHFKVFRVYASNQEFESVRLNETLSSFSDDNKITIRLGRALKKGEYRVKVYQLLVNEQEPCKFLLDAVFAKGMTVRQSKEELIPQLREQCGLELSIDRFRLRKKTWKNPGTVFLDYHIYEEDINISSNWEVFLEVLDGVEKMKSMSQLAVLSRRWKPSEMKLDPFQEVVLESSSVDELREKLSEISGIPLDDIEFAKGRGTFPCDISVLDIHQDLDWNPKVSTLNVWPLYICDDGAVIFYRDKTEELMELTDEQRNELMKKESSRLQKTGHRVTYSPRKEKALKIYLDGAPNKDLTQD
Summary of the method: as §1

[4] = target: T3, USP48 (UniProt Q86UV5)
T3 sequence (whole entry): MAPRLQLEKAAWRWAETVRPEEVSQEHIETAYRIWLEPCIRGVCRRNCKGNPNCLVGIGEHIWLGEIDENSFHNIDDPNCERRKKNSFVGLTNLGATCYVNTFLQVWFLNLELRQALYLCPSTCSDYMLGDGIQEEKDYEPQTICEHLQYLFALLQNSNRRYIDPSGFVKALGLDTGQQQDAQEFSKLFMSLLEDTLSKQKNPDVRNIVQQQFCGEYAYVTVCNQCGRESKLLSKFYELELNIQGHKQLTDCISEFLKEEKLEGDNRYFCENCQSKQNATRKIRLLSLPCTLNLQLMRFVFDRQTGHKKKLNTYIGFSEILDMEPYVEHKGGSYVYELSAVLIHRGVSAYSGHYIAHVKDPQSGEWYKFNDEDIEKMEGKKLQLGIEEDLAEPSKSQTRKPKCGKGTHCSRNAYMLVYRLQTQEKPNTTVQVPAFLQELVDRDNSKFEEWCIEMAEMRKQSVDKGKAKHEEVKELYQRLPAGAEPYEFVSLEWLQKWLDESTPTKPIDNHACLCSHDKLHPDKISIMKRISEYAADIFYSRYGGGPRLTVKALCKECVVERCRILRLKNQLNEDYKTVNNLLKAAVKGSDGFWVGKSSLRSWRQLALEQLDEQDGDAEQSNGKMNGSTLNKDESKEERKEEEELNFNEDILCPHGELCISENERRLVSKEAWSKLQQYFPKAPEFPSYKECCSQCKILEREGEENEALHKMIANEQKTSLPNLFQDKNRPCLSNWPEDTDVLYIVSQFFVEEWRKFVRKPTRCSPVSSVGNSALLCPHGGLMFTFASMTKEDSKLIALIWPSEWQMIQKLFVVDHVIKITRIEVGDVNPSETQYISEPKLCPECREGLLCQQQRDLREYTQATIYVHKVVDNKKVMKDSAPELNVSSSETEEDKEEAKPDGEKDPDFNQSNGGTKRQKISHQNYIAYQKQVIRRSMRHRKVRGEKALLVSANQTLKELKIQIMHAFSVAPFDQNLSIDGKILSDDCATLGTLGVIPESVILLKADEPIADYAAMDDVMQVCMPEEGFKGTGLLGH
Summary of the method: as §1

[5] = target: T4, USP5 (UniProt P45974)
T4 sequence (whole entry): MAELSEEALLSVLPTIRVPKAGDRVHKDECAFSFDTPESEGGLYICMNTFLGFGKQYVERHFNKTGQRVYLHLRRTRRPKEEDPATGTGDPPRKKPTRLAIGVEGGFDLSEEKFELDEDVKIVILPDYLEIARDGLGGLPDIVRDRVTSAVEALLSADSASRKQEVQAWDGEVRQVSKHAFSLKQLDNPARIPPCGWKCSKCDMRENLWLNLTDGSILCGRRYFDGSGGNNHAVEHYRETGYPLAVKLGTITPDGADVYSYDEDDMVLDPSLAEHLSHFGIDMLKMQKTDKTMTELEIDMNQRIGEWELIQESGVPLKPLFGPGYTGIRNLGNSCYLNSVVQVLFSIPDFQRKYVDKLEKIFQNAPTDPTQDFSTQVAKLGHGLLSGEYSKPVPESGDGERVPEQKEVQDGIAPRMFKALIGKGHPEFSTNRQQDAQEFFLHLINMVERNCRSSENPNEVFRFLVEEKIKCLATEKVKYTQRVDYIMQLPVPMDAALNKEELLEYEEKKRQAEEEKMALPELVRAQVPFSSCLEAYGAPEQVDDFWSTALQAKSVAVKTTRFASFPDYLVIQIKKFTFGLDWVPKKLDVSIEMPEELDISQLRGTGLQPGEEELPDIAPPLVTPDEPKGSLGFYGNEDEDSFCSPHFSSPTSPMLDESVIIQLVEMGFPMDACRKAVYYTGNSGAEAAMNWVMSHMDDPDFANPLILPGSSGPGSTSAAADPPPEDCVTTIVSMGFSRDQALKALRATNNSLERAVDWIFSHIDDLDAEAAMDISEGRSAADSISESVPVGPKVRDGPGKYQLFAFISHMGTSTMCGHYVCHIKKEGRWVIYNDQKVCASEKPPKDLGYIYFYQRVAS
Summary of the method: as §1

[6] = target: USP54 (UniProt Q70EL1)
Summary of the method: as §1

[7] = target: USP7 (UniProt Q93009)
Summary of the method: as §1

[8] = target: T5, USP8 (UniProt P40818)
T5 sequence (whole entry): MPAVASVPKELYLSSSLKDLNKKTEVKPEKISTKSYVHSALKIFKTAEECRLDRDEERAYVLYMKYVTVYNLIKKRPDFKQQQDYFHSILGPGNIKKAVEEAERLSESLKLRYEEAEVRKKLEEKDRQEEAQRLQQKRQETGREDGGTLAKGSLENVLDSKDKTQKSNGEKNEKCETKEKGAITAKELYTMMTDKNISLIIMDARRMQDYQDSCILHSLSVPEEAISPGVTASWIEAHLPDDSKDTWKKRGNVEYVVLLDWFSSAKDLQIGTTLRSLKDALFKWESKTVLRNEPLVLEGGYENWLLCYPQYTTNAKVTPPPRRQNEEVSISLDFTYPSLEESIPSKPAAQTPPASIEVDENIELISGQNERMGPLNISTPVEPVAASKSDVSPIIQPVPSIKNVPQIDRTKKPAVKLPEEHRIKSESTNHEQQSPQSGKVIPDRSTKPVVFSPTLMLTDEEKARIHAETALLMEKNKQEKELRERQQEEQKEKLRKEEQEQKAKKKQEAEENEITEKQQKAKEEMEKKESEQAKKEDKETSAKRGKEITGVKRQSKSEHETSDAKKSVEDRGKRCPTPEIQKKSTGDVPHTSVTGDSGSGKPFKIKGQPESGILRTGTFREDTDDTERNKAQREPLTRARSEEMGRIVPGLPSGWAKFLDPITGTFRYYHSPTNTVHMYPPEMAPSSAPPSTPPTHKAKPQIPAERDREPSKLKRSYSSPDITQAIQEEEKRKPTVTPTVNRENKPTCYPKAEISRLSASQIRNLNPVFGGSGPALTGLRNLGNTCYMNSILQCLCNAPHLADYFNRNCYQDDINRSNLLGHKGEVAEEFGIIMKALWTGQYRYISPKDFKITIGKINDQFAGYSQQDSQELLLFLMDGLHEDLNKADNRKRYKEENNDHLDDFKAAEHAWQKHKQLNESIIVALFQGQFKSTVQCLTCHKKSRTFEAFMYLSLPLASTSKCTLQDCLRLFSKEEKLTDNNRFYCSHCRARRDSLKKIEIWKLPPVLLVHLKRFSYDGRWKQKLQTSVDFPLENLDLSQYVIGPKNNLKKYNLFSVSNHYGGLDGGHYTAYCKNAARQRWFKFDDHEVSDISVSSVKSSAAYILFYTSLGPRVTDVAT
Summary of the method: as §1

[9] = target: USP9X (UniProt Q93008)
Summary of the method: as §1

[10] = target: UniProt O00487
Summary of the method: as §1

Measured: log2 ratio of Biotin-Ahx-Ub-VS probe labelling

Sequence of USP54 (Q70EL1 whole entry): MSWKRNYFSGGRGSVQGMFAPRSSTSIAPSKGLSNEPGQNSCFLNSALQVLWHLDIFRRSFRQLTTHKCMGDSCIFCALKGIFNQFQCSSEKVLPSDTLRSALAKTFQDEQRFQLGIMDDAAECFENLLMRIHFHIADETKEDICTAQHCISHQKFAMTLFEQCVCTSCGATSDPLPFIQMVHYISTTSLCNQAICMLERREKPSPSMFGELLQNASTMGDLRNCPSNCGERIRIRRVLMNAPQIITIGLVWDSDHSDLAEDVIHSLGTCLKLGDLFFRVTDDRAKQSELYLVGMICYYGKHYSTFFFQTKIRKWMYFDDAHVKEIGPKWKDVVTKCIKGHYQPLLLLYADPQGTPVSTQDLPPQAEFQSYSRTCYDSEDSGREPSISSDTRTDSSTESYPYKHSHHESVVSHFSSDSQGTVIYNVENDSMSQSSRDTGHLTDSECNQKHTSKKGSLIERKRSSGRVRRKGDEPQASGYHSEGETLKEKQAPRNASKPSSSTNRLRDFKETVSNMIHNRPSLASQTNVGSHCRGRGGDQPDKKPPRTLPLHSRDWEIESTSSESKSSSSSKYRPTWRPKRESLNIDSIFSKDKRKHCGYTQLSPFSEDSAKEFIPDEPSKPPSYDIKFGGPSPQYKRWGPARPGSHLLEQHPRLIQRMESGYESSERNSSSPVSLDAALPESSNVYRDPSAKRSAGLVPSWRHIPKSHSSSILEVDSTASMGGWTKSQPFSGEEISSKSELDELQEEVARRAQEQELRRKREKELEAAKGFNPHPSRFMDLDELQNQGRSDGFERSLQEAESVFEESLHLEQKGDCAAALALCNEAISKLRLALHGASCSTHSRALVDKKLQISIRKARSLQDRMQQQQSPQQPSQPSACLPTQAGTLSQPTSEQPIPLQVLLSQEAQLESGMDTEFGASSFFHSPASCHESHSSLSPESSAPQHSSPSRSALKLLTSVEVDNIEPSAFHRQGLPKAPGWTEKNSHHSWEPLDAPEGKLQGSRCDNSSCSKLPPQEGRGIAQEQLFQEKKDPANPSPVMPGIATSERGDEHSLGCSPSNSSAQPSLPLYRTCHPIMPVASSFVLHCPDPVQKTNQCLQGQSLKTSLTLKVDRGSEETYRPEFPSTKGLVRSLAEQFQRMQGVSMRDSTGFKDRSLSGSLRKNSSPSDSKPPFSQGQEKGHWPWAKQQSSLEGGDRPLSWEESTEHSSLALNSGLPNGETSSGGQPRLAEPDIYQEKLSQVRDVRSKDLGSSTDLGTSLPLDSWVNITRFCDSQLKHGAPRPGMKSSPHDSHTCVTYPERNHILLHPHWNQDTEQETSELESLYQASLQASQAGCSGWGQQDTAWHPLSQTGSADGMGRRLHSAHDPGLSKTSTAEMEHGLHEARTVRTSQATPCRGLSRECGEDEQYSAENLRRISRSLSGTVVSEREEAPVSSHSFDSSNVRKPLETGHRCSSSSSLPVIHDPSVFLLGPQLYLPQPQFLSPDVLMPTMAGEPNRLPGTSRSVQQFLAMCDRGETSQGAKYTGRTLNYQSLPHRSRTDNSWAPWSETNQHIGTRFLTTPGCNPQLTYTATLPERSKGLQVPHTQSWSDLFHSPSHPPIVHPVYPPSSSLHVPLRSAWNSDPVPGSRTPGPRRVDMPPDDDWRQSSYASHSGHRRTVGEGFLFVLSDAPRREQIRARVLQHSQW
Sequence of USP46 (P62068 whole entry): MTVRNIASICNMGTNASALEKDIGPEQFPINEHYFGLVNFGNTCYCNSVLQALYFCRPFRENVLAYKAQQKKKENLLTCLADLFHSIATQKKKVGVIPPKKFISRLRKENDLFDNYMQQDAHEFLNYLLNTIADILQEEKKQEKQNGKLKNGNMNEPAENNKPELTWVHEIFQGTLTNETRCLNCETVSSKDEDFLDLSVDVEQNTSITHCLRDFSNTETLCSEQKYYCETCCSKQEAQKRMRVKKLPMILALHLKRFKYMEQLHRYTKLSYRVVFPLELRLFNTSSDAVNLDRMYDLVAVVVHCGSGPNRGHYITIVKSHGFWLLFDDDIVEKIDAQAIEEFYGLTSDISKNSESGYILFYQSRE
Sequence of UniProt O00487 (O00487 whole entry): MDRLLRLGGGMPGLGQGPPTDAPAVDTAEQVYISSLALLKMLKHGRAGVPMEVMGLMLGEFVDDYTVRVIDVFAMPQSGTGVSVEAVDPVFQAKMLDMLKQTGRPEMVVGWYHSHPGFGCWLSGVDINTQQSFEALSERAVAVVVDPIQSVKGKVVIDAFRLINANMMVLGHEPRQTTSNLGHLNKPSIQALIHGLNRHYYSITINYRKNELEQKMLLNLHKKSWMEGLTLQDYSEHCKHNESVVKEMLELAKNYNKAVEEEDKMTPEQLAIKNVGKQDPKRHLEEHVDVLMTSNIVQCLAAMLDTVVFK
Sequence of USP9X (Q93008 whole entry): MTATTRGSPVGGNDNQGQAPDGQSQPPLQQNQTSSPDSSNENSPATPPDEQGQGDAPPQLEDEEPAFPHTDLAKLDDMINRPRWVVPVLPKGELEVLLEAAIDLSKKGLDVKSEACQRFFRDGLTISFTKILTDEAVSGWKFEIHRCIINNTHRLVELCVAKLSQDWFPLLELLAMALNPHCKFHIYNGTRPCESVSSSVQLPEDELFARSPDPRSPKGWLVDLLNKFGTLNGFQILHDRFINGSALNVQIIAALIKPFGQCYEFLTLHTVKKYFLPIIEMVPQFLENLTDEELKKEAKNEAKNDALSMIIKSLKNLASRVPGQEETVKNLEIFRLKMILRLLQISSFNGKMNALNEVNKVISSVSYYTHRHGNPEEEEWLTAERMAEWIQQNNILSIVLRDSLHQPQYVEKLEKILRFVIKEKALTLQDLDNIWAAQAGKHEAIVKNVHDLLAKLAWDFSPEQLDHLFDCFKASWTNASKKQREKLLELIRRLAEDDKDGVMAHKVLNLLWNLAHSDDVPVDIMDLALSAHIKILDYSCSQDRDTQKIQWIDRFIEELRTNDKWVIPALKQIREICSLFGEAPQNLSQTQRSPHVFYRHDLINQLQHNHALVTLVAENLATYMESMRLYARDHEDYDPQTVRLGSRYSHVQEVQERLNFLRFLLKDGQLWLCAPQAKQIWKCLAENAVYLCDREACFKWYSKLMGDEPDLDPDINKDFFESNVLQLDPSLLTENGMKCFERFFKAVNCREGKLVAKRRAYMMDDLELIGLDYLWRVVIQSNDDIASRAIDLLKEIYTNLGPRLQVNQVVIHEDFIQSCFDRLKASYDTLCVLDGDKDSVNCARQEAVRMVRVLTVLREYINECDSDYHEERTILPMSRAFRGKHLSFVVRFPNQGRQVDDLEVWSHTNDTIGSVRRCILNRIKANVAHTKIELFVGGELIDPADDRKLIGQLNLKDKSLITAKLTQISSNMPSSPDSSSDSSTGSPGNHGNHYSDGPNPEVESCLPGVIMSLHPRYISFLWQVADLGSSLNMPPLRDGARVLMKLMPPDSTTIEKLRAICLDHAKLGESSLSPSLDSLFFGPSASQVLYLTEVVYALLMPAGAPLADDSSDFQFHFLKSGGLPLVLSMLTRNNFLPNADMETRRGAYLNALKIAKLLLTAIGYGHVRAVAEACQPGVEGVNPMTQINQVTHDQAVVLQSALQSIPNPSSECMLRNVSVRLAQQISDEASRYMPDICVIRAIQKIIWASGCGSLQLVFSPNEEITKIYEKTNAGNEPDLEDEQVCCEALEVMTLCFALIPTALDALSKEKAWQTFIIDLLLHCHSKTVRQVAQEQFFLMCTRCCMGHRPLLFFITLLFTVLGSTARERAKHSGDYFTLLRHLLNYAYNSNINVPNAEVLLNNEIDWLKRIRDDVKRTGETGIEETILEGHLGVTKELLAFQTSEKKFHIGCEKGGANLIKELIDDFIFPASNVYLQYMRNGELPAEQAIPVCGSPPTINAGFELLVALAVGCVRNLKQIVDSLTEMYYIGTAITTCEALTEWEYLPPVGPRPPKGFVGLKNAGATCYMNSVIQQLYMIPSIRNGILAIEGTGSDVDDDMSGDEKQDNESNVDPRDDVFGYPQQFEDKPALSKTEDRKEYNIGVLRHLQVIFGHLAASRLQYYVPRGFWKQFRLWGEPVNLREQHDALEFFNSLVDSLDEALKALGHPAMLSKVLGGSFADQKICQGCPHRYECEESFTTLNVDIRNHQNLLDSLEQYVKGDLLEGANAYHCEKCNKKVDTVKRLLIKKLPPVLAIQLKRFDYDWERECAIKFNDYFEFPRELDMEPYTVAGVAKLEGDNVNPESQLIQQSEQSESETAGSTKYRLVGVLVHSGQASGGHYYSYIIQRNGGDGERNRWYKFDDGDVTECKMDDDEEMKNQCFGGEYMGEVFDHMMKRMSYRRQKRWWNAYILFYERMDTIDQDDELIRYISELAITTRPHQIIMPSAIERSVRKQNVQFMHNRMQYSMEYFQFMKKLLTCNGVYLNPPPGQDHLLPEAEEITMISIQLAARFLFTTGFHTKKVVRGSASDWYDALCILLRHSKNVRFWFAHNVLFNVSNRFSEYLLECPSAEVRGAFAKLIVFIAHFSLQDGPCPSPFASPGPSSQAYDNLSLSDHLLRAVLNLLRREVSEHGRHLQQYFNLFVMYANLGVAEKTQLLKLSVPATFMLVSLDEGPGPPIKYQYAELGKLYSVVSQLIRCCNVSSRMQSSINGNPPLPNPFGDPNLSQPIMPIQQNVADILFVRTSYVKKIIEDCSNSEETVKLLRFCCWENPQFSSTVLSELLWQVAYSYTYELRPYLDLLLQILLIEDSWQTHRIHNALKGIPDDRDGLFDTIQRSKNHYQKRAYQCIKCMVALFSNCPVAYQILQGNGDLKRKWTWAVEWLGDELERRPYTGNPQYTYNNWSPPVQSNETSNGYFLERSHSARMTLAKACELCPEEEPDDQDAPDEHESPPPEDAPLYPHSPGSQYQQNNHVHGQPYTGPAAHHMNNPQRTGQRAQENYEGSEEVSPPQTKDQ

C[C@@H](NC(=O)CCl)c1cccc(C#N)c1
inactive: [1] 0.213 | [2] 0.013 | [3] -0.609 | [4] -0.209 | [5] 0.067 | [6] 0.0518 | [7] -0.0563 | [8] -0.19 | [9] -0.116 | [10] 0.0457
